From PubChem BioAssay AID1376 (SRMLSC, 2008)
Among all 220,000 compounds or so, about 530 (0.24%) were called active. Rule as the data show it: active = inhibition above about 13%; inconclusive = no clear call, values can overlap the other calls; inactive = below that. Only a selection was taken, and actives are over-represented in it overall. Measured potencies and affinities stand elsewhere.

What follows are compounds tested against Bifunctional protein GlmU (Mycobacterium tuberculosis (strain ATCC 25618 / H37Rv)) (UniProt P9WMN3) (assay: inhibition of mycobacterial GlmU enzyme – biochemical, glucosamine-1-phosphate acetyltransferase (AID 1376;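 also: 0% = complete reaction with vehicle and 100% = reaction without substrate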)). Conditions: M. tuberculosis GlmU acetyltransferase enzyme assay; stronger effect = higher value;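 tested at 30 µM in the primary screen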.
Sequence of Bifunctional protein GlmU (Mycobacterium tuberculosis (strain ATCC 25618 / H37Rv)) (P9WMN3 whole entry, looked up): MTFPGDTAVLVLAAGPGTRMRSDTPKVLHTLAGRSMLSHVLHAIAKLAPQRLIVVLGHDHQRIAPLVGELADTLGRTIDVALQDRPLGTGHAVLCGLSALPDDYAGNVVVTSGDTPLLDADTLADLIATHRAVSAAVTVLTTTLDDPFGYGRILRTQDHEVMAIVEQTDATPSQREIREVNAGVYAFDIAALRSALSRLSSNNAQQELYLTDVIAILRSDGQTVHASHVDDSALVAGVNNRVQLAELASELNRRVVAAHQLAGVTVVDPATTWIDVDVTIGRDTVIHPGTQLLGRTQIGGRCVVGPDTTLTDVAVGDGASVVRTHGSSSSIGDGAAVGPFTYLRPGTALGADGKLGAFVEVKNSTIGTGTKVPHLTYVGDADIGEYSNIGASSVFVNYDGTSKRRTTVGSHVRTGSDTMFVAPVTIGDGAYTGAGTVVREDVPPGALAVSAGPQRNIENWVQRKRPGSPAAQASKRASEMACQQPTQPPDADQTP
`Cn1cccc1/C=C1\SC(=S)N(NC(=O)c2ccccc2O)C1=O` was tested, and the inhibition was 0.05% (inactive). For `COC(=O)c1ccc(S(=O)(=O)N2CCCCCC2)n1C`, the inhibition was 12.8% (active). In the case of `Nc1n[nH]c(C2CCCCC2)n1`, the inhibition is reported as -2.96% (inactive). With `CCn1c(SCC(=O)NCCc2ccccc2)nnc1C(C)C` the inhibition was 1.51% (inactive). In the case of `Cc1ccc(O)c(CO)n1`, the inhibition is reported as 15% (active). `O=C1[C@H]2C(c3ccccc3)=NN(c3ccccc3)[C@H]2C(=O)N1c1ccccc1` was tested, and the inhibition was 14.2% (active). For `CCOC(=O)c1c(C)[nH]c(C(=O)CSc2nc3ccccc3o2)c1C`, the inhibition was -3.5% (inactive). `COc1cc2c(cc1OC)C(c1ccccc1O)N(C1CC(=O)N(c3ccccc3)C1=O)CC2` (configuration not stated) was tested, and the inhibition was 2.68% (inactive). In the case of `O=c1cc[nH]c2c(C(F)(F)F)cccc12`, the inhibition is reported as 2.39% (inactive). `COc1ccc(S(=O)(=O)NNC(=O)c2csc(-n3nc(C)cc3C(F)(F)F)n2)cc1OC` was tested, and the inhibition was 2.2% (inactive). With `O=C(NCC(c1cccnc1)N1CCN(c2ccccc2F)CC1)OCc1ccccc1` (configuration not stated) the inhibition was -3.82% (inactive). In the case of `Cc1cc(OCCCC(=O)NC2=NCCS2)ccc1Cl`, the inhibition is reported as -5.02% (inactive). With `Cc1nc([N+](=O)[O-])cn1-c1nc2ccccn2c1[N+](=O)[O-]` the inhibition was -6.37% (inactive). `O=[N+]([O-])c1ccc(N2CCN(CCO)CC2)c2ncccc12` was tested, and the inhibition was -1.16% (inactive). `C=C(Cl)COc1ccc2c(C)cc(=O)oc2c1` was tested, and the inhibition was -5.17% (inactive). `C=CCN(CC=C)C(=O)Nc1cc(Cl)ccc1OC` was tested, and the inhibition was 6.87% (inactive). `CCc1nnc(NC(=O)C2CCCN(S(=O)(=O)c3ccc(OC)cc3)C2)s1` (configuration not stated) was tested, and the inhibition was -3.09% (inactive). In the case of `CCN1CCN(c2cc(C)c3cc(NC(=O)c4cnccn4)ccc3n2)CC1`, the inhibition is reported as -5.83% (inactive). For `O=C(O)c1cccc(Cn2c(Cl)c(/C=N/NC(=O)c3ccccc3)sc2=O)c1`, the inhibition was 1.79% (inactive). In the case of `CN(C(=O)CCc1nnc(Cc2ccc(-c3ccccc3)cc2)o1)C1CCOCC1`, the inhibition is reported as 2.22% (inactive). `Cc1cc(C(=O)N/N=C/c2sc(N3CCOCC3)nc2-c2ccccc2)c(C)o1` was tested, and the inhibition was 6.62% (inactive). For `Oc1cccc(C(=S)N2CCCCC2)c1`, the inhibition was -2.56% (inactive). In the case of `O=C(O)c1cccc(S(=O)(=O)N2CCN(C(c3ccccc3)c3ccccc3)CC2)c1`, the inhibition is reported as -1.93% (inactive). With `Cc1ccc(-c2nnc(CSc3nnc(COc4ccccc4)n3-c3ccc(C)cc3)o2)cc1` the inhibition was 2.51% (inactive). `COCCNC(=O)COC(=O)c1[nH]c(C)c(C(C)=O)c1C` was tested, and the inhibition was -0.47% (inactive). `O=C(Nc1ccc(Cl)cc1)Nc1ccccc1C(=O)O` was tested, and the inhibition was -1.73% (inactive). With `C#CCOc1ccc2c(C)cc(=O)oc2c1` the inhibition was 13.2% (active). In the case of `O=C(NCc1ccco1)c1ccc2c(c1)C(=O)c1ccccc1-2`, the inhibition is reported as -0.25% (inactive). For `COc1cc(/C=N/NC(=O)c2cccnc2)ccc1OS(=O)(=O)c1cc(C)ccc1C`, the inhibition was -3.66% (inactive). `COCCCNC(=O)/C(C#N)=C/c1ccc(OCC(=O)O)c(OC)c1` was tested, and the inhibition was 13.8% (active). For `OC1(CNCc2cn[nH]c2-c2cc3ccccc3o2)CCCCC1`, the inhibition was 14.3% (active). In the case of `COc1ccc(-c2nnc(SCC(=O)NCc3ccco3)n2C)cc1`, the inhibition is reported as 3.67% (inactive). For `CC1(C)OC(=O)C(=Cc2ccc(-c3ccc(S(N)(=O)=O)cc3)o2)C(=O)O1`, the inhibition was -2.03% (inactive). With `COc1ccc(C)cc1-n1nnnc1SCC(=O)Nc1cc(C)on1` the inhibition was 4.65% (inactive). In the case of `O=C(O)c1ccc(Oc2c(C(F)(F)F)oc3cc(O)ccc3c2=O)cc1`, the inhibition is reported as -3.31% (inactive). `O=C(CC(NC(=O)c1ccccc1Cl)c1ccccc1)NC1=NCCS1` (configuration not stated) was tested, and the inhibition was 2.83% (inactive). In the case of `CC(=O)N1C(Nc2ccc(Cl)cc2)CCN1c1ccccc1` (configuration not stated), the inhibition is reported as 13.2% (active). For `O=C(c1ccc2c(c1)OCCO2)N1CCN(c2ccc([N+](=O)[O-])cc2)CC1`, the inhibition was -4.31% (inactive). In the case of `O=C(O)C1CCCCC1C(=O)Nc1ccc(F)cc1F` (configuration not stated), the inhibition is reported as 5.94% (inactive). `O=C(O)c1ccc(N/N=C/C2=Cc3ccccc3OC2)cc1` was tested, and the inhibition was 14.4% (active). For `CSc1ccccc1C(=O)C1CCCN(Cc2ccn[nH]2)C1` (configuration not stated), the inhibition was 10.5% (inactive). `CCn1c2ccccc2c2cc(NC(=O)CSc3nnc(-c4ccc(OC)c(OC)c4)n3N)ccc21` was tested, and the inhibition was 3.95% (inactive). `O=C(O)Cn1cc(/C=c2/sc3nc4ccccc4n3c2=O)c2ccccc21` was tested, and the inhibition was -3.15% (inactive). With `N#CC(C#N)=Cc1cccn1-c1ccc(S(N)(=O)=O)cc1` the inhibition was -1.86% (inactive). In the case of `CC1(c2ccccc2)CC(C)(C)N2C(=O)Cc3cccc1c32` (configuration not stated), the inhibition is reported as 2.59% (inactive). In the case of `CCc1ccc2oc(C(=O)Nc3ccc(S(N)(=O)=O)cc3)c(C)c2c1`, the inhibition is reported as 1.87% (inactive). For `Cc1nn(CCCC(=O)Nc2sc3c(c2C#N)CCC3)c(C)c1[N+](=O)[O-]`, the inhibition was -0.77% (inactive). In the case of `CC1CN=C(NCCc2ccccc2)S1` (configuration not stated), the inhibition is reported as -5.97% (inactive). With `COc1ccc(NS(=O)(=O)c2cccc(C(=O)NNC(=O)NCCCl)c2)cc1` the inhibition was -0.61% (inactive). In the case of `CC1CCN(C(c2nnnn2CCc2ccccc2)C(C)C)CC1` (configuration not stated), the inhibition is reported as 2.28% (inactive). For `COc1ccccc1C(=O)NCc1n[nH]c(=S)n1Cc1ccccc1`, the inhibition was 0.36% (inactive). For `Cc1oc2cc(O)ccc2c(=O)c1-c1cnn(-c2ccccc2)c1`, the inhibition was 1.72% (inactive). `CCCC1=NN2C(=N)/C(=C\c3ccc(SCc4ccco4)o3)C(=O)N=C2S1` was tested, and the inhibition was 30.6% (inactive). For `COc1ccc(OC)c2c1C(=O)c1ccccc1C2=O`, the inhibition was 1.18% (inactive). `COC(C/C=C\[C@H](O)COCc1ccccc1)OC` was tested, and the inhibition was 6.23% (inactive). In the case of `O=c1cc2oc3cc(O)c(O)cc3c(-c3ccccc3O)c-2cc1O`, the inhibition is reported as 15.4% (active). In the case of `CN(C)c1cc(Nc2cccc(O)c2)c([N+](=O)[O-])c2nonc12`, the inhibition is reported as -3.39% (inactive). In the case of `Cc1cc(C)n(-c2ccc(Oc3ccccc3)c(S(=O)(=O)O)c2)n1`, the inhibition is reported as 12.6% (inactive). For `CCCn1c(SCC(=O)Nc2ccc(OCC)cc2)nnc1C(C)C`, the inhibition was 2.8% (inactive). In the case of `CNc1ccc(Br)cc(C(=O)/C=C/c2ccc(Cl)cc2Cl)c1=O`, the inhibition is reported as 10.2% (inactive). In the case of `CCC(C)C1NC(=S)N(C2CCCCC2)C1=O` (configuration not stated), the inhibition is reported as 15.5% (active). With `COCCNC(=O)c1cc2c(=O)n3cccc(C)c3nc2n1C` the inhibition was 3.57% (inactive). With `N#C/C(=C\c1ccc([N+](=O)[O-])o1)c1nc2ccccc2[nH]1` the inhibition was -6.95% (inactive). `COc1cccc(N2CCN(C(=O)NC3CCCCC3)CC2)c1` was tested, and the inhibition was -5.07% (inactive). With `Cn1ccnc1Sc1cc(NCCCO)c([N+](=O)[O-])c2nonc12` the inhibition was 3.47% (inactive). With `CC(C)(C)C1CCC(=NNC(=O)CC(=O)NCc2ccccc2)CC1` (configuration not stated) the inhibition was 0.32% (inactive). In the case of `Cc1cccc(-n2ncc3c(N(CCO)CCO)ncnc32)c1`, the inhibition is reported as 2.36% (inactive). In the case of `Cc1ccc(C)n1-c1sc2c(c1C(=O)O)CCCC2`, the inhibition is reported as 11.2% (inactive). For `CN1CCN(CCOc2ccc(Cl)c(Cl)c2)CC1`, the inhibition was -3.6% (inactive). For `COc1cc(O)c(C(CCN2CCCC2)c2cc(OC)c(OC)c(OC)c2)c(OC)c1` (configuration not stated), the inhibition was 1.11% (inactive). With `COc1ccccc1N1CCN(CCN2C(=O)CC(=C3c4ccccc4-c4ccccc43)C2=O)CC1` the inhibition was 4.68% (inactive). `COC(=O)CSc1nc(N)c(C#N)c(-c2ccco2)c1C#N` was tested, and the inhibition was 21.7% (active). For `COc1ccc(C2C(C(C)=O)=C(O)C(=O)N2c2cccnc2)c(OC)c1` (configuration not stated), the inhibition was 12.9% (active). `Cc1cc(N)n(-c2ccc3ccccc3c2)n1` was tested, and the inhibition was 0.94% (inactive). `O=C(O)C(c1ccccc1)C(c1ccccc1)c1ccccc1` (configuration not stated) was tested, and the inhibition was 2.54% (inactive). With `N#Cc1c(-c2ccccc2)nc(SCC(=O)Nc2ccccc2)[nH]c1=O` the inhibition was 3.28% (inactive). In the case of `Nc1c(C(=O)NCC2CCCO2)sc2nc3c(c(-c4ccco4)c12)CC/C3=C\c1ccco1` (configuration not stated), the inhibition is reported as 12.4% (inactive). With `COc1ccc(OC)c(C(c2c(O)c3ccccc3oc2=O)c2c(C)n(C)n(-c3ccccc3)c2=O)c1` (configuration not stated) the inhibition was 13.2% (active). `COC1=CC(=O)C(O)=C(CCCCCCC/C=C/CCCCCCCC2=C(O)C(=O)C=C(OC)C2=O)C1=O` was tested, and the inhibition was 14.3% (active). `O=C1NC(=O)N(c2ccccc2)C(=O)/C1=C\c1ccc([N+](=O)[O-])o1` was tested, and the inhibition was 16.7% (inactive). For `CCOC(=O)C1(C)C=C(Nc2ccc(O)cc2)C(=O)N1c1ccc(O)cc1` (configuration not stated), the inhibition was 9.21% (inactive). With `CCOc1cc2c(C#N)c(N3CCCC3)nc(N)c2c(N)n1` the inhibition was 4.64% (inactive). For `CCNC(=O)CCS(=O)(=O)c1ccc2ccccc2c1`, the inhibition was 5.84% (inactive). In the case of `COc1ccc(CN2C(=O)NC(=O)/C(=C/c3ccc([N+](=O)[O-])o3)C2=O)cc1`, the inhibition is reported as 19.9% (active). In the case of `CC1=CC(=O)C(C(C)C)=C/C1=N/OS(=O)(=O)c1ccccc1`, the inhibition is reported as 1.82% (inactive). `Cc1ccccc1NC(=O)Cn1nc(-c2ccccc2)nc1-c1ccccc1` was tested, and the inhibition was 1.21% (inactive). In the case of `COc1cccc2sc(NNC(=O)C3COc4ccccc4O3)nc12` (configuration not stated), the inhibition is reported as 6.49% (inactive). In the case of `Nc1ccc(Cc2ccc(N)c(O)c2)cc1O`, the inhibition is reported as 13.4% (active). For `O=C1c2cccnc2C(=O)N1C1CCCCC1`, the inhibition was 6.11% (inactive). For `O=C(CSc1ccccn1)N/N=C/c1cc([N+](=O)[O-])ccc1O`, the inhibition was 4.16% (inactive). With `Cn1c(-c2ccc(Br)cc2)cnc1NCc1cccnc1` the inhibition was -2.36% (inactive). With `COc1ccc2cc3cc(C(=O)NCCCN4CCc5ccccc5C4)sc3nc2c1` the inhibition was -12.5% (inactive).
